Measured values from the supplement of paper PMC6089552.
About 300 (9.4%) of roughly 3,200 compounds showed activity. Only a selection was taken, and actives are over-represented in it overall.

System: A673/TR/shEF
Assay: cell viability (LOESS-normalised, relative to median of negative controls) (log2 ratio); higher = more viable cells (less compound effect), active = hit call of the paper (over 3 MAD below the median)
Conditions: treatment time: 72 h
Summary of the method: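 A673/TR/shEF Ewing sarcoma cells (1,500 per well, 384-well plates) were grown with or without doxycycline to induce EWS-FLI1 shRNA knockdown, starting 24 h before compounds. Library compounds at two or more concentrations, with DMSO controls, were added for three days. Cell viability was read by CellTiter-Glo luminescence on an Envision reader, then LOESS-corrected per plate, divided by the median of negative controls and log2-transformed. Hits were wells at least three median absolute deviations from the median of all screened wells.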

[1] = 0.25 µM, library screen: screen1, EWS-FLI1 expression: high (no doxycycline)
[2] = 0.25 µM, library screen: screen1, EWS-FLI1 expression: low (doxycycline-induced shRNA knockdown)
[3] = 2.5 µM, library screen: screen1, EWS-FLI1 expression: high (no doxycycline)
[4] = 2.5 µM, library screen: screen1, EWS-FLI1 expression: low (doxycycline-induced shRNA knockdown)
[5] = 0.025 µM, library screen: screen1, EWS-FLI1 expression: high (no doxycycline)
[6] = 0.025 µM, library screen: screen1, EWS-FLI1 expression: low (doxycycline-induced shRNA knockdown)
[7] = 0.25 µM, library screen: screen2, EWS-FLI1 expression: high (no doxycycline)
[8] = 0.25 µM, library screen: screen2, EWS-FLI1 expression: low (doxycycline-induced shRNA knockdown)
[9] = 2.5 µM, library screen: screen2, EWS-FLI1 expression: high (no doxycycline)
[10] = 2.5 µM, library screen: screen2, EWS-FLI1 expression: low (doxycycline-induced shRNA knockdown)
[11] = 25 µM, library screen: screen1, EWS-FLI1 expression: high (no doxycycline)
[12] = 25 µM, library screen: screen1, EWS-FLI1 expression: low (doxycycline-induced shRNA knockdown)

Measured: cell viability (log2)

CC(C)(O)CC[C@@H](O)[C@@](C)(O)[C@H]1CC[C@@]2(O)C3=CC(=O)[C@@H]4C[C@@H](O)[C@@H](O)C[C@]4(C)[C@H]3CC[C@]12C
inactive: [1] 0.0407 | [2] 0.101 | [3] 0.0783 | [4] 0.0234

C=C1C(CCl)(CCl)C2(Cl)C(Cl)C(Cl)C1(Cl)C2(Cl)Cl (configuration not stated)
inactive: [1] 0.0656 | [2] 0.021 | [3] 0.0692 | [4] 0.132

COC(=O)[C@@H]1OC(=O)C2OC23[C@@]1(C)CCC1[C@@]2(C)CCC(=O)C(C)(C)C2C[C@@H](OC(C)=O)[C@]13C (some centres not stated)
inactive: [1] 0.0302 | [2] 0.00682 | [3] 0.123 | [4] 0.0574

O=C(/C=C/c1ccc(O)cc1O)c1ccccc1
inactive: [1] 0.0477 | [2] 0.0515 | [3] 0.136 | [4] 0.0296

COC(=O)/C=C/c1cc(O)ccc1O
inactive: [5] 0.177 | [6] 0.0349 | [1] 0.18 | [2] 0.0134 | [7] 0.108 | [8] 0.184 | [4] -0.137 | [9] 0.0473 | [10] 0.11
active: [3] -0.379 | [11] -0.809 | [12] -0.511

COc1cc(/C=C/C(=O)O)ccc1O
inactive: [1] 0.0581 | [2] -0.0401 | [3] 0.12 | [4] -0.00647

CC(=O)O[C@@H]1CC[C@@]2(C)[C@H](CC[C@@H]3[C@@H]2C[C@H](OC(C)=O)[C@]2(C)[C@@H](C(C)=O)CC[C@@H]32)C1
inactive: [1] 0.135 | [2] 0.117 | [3] 0.0696 | [4] 0.102

CC(C1OC(C)(C)C(O)C1O)[C@@H]1CC[C@]2(C)C3=CCC4C(C)(C)C(=O)CC[C@]4(C)C3CC[C@@]12C (some centres not stated)
inactive: [1] 0.062 | [2] 0.126 | [3] 0.148 | [4] 0.137

Brc1ccc([C@H]2CN3CCSC3=N2)cc1
inactive: [5] 0.216 | [6] 0.000942 | [1] 0.234 | [2] 0.105 | [7] -0.0213 | [8] 0.123 | [4] -0.0691 | [9] 0.117 | [10] 0.109
active: [3] -0.357 | [11] -0.468 | [12] -0.309
